Tests used:
Assay in all cases: log2 ratio of Biotin-Ahx-Ub-VS probe labelling (fragment/DMSO); higher = less target engagement (more negative = stronger competition), active = hit call of the paper (q ≤ 0.05, log2 ratio ≤ -1)
Conditions in all cases: compound concentration: 200 uM; treatment time: 3 h
[1] = biological target: T1, ALG13 (UniProt Q9NP73)
T1 sequence (whole entry): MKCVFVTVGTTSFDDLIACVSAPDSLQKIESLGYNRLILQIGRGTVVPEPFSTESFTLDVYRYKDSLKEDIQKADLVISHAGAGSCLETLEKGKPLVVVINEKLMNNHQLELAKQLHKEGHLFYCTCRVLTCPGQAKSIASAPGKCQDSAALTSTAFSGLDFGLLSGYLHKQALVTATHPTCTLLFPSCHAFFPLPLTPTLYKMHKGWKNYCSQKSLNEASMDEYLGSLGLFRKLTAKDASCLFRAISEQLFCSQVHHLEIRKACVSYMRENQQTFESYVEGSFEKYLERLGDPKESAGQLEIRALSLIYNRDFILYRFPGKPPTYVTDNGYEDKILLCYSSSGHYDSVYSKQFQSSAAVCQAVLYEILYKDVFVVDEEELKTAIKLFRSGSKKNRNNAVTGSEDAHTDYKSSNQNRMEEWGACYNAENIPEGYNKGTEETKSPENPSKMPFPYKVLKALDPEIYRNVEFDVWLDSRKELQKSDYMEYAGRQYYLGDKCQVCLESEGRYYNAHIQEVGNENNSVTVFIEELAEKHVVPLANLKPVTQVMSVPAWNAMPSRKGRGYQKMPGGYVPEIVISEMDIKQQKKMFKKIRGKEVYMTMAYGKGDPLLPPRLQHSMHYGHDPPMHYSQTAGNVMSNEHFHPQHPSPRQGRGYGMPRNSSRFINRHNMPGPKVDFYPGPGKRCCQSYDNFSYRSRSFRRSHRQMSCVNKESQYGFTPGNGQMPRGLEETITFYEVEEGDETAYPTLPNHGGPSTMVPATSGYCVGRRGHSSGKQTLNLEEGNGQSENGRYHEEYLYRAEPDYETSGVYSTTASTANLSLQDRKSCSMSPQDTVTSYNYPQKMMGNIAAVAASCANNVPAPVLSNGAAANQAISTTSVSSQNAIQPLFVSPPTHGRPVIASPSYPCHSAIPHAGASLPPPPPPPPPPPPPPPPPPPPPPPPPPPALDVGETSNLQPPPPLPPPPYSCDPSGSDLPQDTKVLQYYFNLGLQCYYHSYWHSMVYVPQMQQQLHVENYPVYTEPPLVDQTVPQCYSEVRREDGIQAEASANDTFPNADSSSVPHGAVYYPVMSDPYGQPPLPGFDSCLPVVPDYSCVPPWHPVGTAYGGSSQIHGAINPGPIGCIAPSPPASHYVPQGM
How it was run: (§1)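 In triplicate, 495 µg of HEK293T lysate per sample was incubated with fragment at 200 µM or vehicle for 3 h. Biotin-Ahx-Ub-VS was then added to 0.5 µM final for 1 h, and labelled DUBs were captured with NeutrAvidin, digested with LysC and trypsin, and measured by diaPASEF LC-MS/MS. Data are average log2 fragment/vehicle ratios by unpaired t-test from global-median-normalised Spectronaut label-free quantities, restricted to proteins with ≥2 unique peptides.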

[2] = biological target: ATXN3 (UniProt P54252)
How it was run: as §1

[3] = biological target: T2, BAP1 (UniProt Q92560)
T2 sequence (whole entry): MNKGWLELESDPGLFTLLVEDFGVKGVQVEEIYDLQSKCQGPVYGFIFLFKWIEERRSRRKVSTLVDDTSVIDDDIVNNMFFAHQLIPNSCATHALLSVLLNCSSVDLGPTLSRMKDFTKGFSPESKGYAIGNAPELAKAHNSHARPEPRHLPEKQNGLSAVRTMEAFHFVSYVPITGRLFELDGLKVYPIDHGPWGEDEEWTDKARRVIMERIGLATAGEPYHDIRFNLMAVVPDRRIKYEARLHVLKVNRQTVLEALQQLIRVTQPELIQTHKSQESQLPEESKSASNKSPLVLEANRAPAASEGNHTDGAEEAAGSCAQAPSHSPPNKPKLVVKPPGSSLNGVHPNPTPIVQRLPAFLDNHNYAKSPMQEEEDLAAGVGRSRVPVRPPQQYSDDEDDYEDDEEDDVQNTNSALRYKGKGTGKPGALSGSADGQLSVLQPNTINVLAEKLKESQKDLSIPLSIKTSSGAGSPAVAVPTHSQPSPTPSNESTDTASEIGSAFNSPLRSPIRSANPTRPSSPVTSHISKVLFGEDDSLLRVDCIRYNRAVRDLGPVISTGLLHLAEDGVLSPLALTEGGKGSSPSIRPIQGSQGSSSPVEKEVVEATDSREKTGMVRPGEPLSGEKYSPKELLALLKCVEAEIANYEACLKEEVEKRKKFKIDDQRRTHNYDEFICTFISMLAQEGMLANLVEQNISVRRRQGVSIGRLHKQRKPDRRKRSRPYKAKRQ
How it was run: as §1

[4] = biological target: EIF3F (UniProt O00303)
How it was run: as §1

[5] = biological target: EIF3H (UniProt O15372)
How it was run: as §1

[6] = biological target: T3, FAM105A (UniProt Q9NUU6)
T3 sequence (whole entry): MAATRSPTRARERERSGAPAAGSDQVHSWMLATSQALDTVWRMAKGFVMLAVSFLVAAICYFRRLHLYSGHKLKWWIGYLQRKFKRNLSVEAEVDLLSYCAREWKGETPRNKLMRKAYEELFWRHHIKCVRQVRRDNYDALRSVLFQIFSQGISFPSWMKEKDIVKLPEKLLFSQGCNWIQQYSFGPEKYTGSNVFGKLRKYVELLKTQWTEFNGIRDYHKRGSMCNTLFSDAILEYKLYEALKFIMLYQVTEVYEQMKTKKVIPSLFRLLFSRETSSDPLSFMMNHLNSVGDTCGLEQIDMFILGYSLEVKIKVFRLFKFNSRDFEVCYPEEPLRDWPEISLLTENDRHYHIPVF
How it was run: as §1

[7] = biological target: OTUB1 (UniProt Q96FW1)
How it was run: as §1

[8] = biological target: T4, OTUD4 (UniProt Q01804)
T4 sequence (whole entry): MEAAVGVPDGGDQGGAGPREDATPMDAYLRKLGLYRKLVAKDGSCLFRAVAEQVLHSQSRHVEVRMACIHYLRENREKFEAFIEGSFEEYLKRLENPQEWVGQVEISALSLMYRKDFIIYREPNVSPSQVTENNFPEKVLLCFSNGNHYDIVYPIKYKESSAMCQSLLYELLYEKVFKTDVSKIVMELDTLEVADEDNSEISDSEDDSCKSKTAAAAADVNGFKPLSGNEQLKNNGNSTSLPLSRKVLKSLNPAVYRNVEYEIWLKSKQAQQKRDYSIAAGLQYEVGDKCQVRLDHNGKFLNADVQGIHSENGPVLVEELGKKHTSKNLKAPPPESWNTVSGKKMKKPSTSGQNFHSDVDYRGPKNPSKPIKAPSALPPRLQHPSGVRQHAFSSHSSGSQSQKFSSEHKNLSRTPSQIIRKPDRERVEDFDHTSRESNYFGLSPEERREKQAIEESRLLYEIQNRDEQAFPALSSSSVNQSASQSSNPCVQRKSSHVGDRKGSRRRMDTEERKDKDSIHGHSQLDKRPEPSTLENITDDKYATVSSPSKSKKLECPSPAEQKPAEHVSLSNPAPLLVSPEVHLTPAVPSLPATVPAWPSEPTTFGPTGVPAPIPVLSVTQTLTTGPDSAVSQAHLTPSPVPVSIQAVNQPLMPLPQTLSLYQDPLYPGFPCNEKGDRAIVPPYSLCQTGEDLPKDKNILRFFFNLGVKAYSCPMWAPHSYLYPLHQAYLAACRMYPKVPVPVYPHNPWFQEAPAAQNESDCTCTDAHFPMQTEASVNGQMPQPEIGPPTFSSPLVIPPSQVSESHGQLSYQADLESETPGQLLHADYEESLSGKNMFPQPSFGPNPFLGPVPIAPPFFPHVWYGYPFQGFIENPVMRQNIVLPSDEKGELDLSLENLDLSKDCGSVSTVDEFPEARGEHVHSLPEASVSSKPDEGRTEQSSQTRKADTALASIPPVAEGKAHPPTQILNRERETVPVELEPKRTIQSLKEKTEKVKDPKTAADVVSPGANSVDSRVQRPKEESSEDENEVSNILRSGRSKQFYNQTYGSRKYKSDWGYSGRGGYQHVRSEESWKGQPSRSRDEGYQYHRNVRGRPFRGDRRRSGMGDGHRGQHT
How it was run: as §1

[9] = biological target: T5, OTUD5 (UniProt Q96G74)
T5 sequence (whole entry): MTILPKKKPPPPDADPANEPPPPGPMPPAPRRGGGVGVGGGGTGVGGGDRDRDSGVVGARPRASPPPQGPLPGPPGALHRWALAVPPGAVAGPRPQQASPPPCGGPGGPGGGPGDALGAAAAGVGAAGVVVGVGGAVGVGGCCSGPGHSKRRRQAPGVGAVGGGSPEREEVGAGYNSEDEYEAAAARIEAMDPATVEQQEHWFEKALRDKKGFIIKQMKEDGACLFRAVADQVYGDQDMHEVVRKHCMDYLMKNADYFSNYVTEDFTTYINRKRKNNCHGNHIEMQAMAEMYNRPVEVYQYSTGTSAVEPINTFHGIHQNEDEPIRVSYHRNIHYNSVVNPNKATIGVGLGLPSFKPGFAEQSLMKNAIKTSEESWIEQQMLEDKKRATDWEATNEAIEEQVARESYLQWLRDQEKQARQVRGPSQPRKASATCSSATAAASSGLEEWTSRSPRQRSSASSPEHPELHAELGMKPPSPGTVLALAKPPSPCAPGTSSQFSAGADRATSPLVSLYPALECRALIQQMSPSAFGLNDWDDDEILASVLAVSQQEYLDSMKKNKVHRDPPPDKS
How it was run: as §1

Measured: log2 ratio of Biotin-Ahx-Ub-VS probe labelling

EIF3F, sequence (O00303 whole entry): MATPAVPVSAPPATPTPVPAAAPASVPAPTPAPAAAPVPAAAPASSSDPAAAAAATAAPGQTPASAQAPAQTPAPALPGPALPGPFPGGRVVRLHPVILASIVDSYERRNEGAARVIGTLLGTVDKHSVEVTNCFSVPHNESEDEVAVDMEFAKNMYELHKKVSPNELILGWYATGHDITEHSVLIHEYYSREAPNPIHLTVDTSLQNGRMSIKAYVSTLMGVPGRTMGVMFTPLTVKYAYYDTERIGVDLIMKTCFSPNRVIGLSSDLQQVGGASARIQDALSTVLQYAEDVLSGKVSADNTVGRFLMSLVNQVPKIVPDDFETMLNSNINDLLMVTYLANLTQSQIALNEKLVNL
OTUB1, sequence (Q96FW1 whole entry): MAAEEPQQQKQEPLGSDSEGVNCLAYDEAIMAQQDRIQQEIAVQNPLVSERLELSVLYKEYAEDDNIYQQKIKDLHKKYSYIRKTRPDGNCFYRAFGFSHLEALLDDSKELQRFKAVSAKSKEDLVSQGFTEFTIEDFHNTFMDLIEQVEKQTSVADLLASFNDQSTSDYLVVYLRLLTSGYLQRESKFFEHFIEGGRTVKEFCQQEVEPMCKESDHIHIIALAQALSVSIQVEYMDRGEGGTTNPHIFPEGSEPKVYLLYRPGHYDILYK
ATXN3, sequence (P54252 whole entry): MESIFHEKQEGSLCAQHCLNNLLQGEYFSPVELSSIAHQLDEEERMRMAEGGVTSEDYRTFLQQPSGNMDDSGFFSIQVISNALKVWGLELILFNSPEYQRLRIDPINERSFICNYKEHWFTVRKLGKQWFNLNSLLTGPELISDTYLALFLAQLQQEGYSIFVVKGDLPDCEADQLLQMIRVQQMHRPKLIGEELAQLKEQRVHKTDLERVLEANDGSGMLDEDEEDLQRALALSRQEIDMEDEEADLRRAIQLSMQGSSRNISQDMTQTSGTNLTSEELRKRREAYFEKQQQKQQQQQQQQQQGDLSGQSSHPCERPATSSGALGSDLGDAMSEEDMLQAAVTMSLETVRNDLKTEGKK
EIF3H, sequence (O15372 whole entry): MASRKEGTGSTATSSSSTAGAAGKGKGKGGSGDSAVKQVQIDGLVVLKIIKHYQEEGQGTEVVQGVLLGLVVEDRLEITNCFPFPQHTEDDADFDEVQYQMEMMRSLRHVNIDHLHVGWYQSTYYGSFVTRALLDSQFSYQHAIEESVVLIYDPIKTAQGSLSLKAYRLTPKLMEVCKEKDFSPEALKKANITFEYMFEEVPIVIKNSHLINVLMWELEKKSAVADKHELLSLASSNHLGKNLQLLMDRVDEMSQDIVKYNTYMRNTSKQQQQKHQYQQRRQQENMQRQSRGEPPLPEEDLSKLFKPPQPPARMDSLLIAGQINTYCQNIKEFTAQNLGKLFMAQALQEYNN

O=C(CCl)Nc1nnc(CC(F)(F)F)o1
inactive: [1] -0.0296 | [2] -0.129 | [3] -0.573 | [4] -0.0944 | [5] 0.23 | [6] 0.0181 | [7] 0.15 | [8] -0.445 | [9] -0.385

Source: the supplement of paper PMC11732987, “Enantioselective OTUD7B fragment discovery through chemoproteomics screening and high-throughput optimisation” (Communications Chemistry, 2025)
